According to PubChem BioAssay AID602292 (National Center for Advancing Translational Sciences (NCATS), 2012):
In all, about 1,300 compounds went through this assay and about 380 (29%) were called active. Roughly 37% stayed inconclusive and do not appear here. Calls come from the whole dose curve; as a rule, active = well fitted inhibition curve with a large enough effect; inconclusive = small, poorly fitted or top-dose-only effect; inactive = flat fitted curve, though single readings scatter. Some of the results follow.

Molecular target: Thyrotropin receptor (Homo sapiens) (UniProt P16473)
Sequence (P16473 whole entry, looked up): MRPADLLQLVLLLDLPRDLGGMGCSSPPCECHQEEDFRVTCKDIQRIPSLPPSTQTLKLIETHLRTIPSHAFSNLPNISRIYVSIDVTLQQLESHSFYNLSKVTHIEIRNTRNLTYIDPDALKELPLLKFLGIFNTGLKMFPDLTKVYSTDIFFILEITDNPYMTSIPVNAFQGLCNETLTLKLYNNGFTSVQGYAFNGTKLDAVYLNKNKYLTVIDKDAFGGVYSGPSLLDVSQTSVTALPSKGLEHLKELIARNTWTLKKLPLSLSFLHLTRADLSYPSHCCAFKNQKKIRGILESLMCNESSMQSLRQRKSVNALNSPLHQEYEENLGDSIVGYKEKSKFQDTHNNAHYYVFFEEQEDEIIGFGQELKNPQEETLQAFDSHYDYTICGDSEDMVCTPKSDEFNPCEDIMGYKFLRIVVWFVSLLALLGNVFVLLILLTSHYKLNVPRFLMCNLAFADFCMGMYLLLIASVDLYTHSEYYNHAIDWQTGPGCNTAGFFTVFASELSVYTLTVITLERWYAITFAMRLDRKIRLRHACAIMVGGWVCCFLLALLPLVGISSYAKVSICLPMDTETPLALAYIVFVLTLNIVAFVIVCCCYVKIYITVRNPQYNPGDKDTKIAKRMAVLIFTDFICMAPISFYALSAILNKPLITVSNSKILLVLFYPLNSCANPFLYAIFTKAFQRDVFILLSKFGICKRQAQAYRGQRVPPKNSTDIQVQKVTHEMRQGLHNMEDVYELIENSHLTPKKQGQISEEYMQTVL
Assay: qHTS for antagonists of the Thyroid Stimulation Hormone Receptor: Hit Validation in Primary Screen; note: nearly all actives have a fitted effect of over 80% in size;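 for activity change, negative = inhibition: cells stimulated with TSH at EC80 of 4 nM during compound exposure; cAMP by competitive HTRF where cellular cAMP lowers the 665 nm FRET signal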
Conditions: TSHR-expressing cells, cAMP antagonist mode; series mostly up to 58 µM; activity change, negative = inhibition: at the top concentration
Method in brief: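 Competitive HTRF detected cAMP in lysates of TSHR cells, read 30 minutes after antibody and d2 addition at room temperature. Before lysis, cells had 2 hours at 37 deg C with compound plus EC80 TSH, 4nM final.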
% is set by controls: 0 for no effect and ±100 for the full control effect; potency is the fitted concentration of half-maximal effect.

Activity change, negative = inhibition, inactive:
CC1(C)CC(=O)c2c(nc3ccccc3c2N)C1 -10.3%
CC(=O)N1c2ccc(S(=O)(=O)N3CCC(C(=O)NC(C)c4ccccc4)CC3)cc2CC1C (stereo not given) -5.24%
Cc1ccc(OCc2nnc(NC(=O)c3cccnc3)s2)cc1 -0.605%
COc1ccc(NC(=O)c2ccc3ccccc3n2)cc1S(=O)(=O)Nc1ccccc1Cl -2.39%
Cc1c(C(=O)OC/C(O)=C(\C#N)c2nc3ccccc3[nH]2)oc2ccc(Br)cc12 -3.86%
COc1ccc(CNC(=O)C2CCCN2C(=O)NCc2ccccc2)cc1 (stereo not given) -7.69%
CC(C)c1cc(=O)n2[nH]c(SCc3ccccc3)nc2n1 -0.807%
CSCCCNC(=O)c1ccc(OC2CCN(C(=O)c3cccnc3)CC2)cc1 -5.76%
c1ccc(C(c2nnnn2Cc2ccco2)N2CCN(c3nc4ccccc4s3)CC2)cc1 (stereo not given) -5.7%
N#Cc1nc(Cc2cccc3ccccc23)oc1NCc1ccc2c(c1)OCO2 -8.9%
COc1ccc(-c2nnc(NC(=O)c3ccc4c(c3)OCCO4)o2)cc1 -4.12%
Cc1cc(C)cc(C(=O)NC(CC(N)=O)c2ccc(NCCN3CCCC3)c([N+](=O)[O-])c2)c1 (stereo not given) -3.23%
CCN(c1ccccc1)S(=O)(=O)c1ccc(C(=O)N(CCCN(C)C)c2nc3cc4c(cc3s2)OCO4)cc1 -7.09%
COc1ccc(CNC(=O)CCS(=O)(=O)c2ccc3c(c2)CCN3C(C)=O)cc1 -3.72%
Cc1cc(=O)oc2ccc(OCc3ccccc3)cc12 -1.67%
CCOc1ccc(-n2c(SCC(=O)Nc3cc(C)on3)nc3c(c2=O)SCC3)cc1 -4.47%
CCCCCCSc1ccc(-c2nc3ccc(Cl)cn3c2NCCCC)cc1OC -8.61%
Cc1cccc(CC(=O)NCC(=O)NCc2cc(=O)n(C)c(=O)n2C)c1 -8.84%
O=C1C=C(c2ccc(Cl)c(C(F)(F)F)c2)C[C@@H](c2ccc(F)cc2)C1 -9.8%
C=CCNC(=O)c1ccc(NC(=O)C2=CSCCO2)cc1 -9.28%
COc1ccc(CNC(=O)C(C)OC(=O)c2cccs2)cc1 (stereo not given) 0.0864%
CC(C)Nc1ncnc2c1nnn2Cc1ccccc1 -6.31%
CS(=O)(=O)N(CC(=O)N1CCOCC1)c1cccc(F)c1 -1.09%
CCOC(=O)N1CCN(C(=O)CCc2ccccc2)CC1 -3%
O=C(COc1ccc(Cl)cc1)NCc1nnc(SCC(=O)NC2CCCCC2)o1 -2.3%
CS(=O)(=O)N(Cc1ccccc1)c1ccc(C(=O)N2CCN(c3cccc(Cl)c3)CC2)cc1 -7.49%
Nc1nc(SCC(=O)NCC2CCCO2)[nH]c(=O)c1NC(=O)c1ccc(F)c(F)c1 (stereo not given) -3.95%
OCCSc1nnc(Nc2ccccc2)s1 -10.8%
Cc1cccc(NC(=O)CCN2CCN(C)CC2)c1 -2.77%
CCNC(=O)c1ccccc1NC(=O)C1CC(=O)N(C(C)C)C1 (stereo not given) -3.43%
CC(=O)N/C(=C\c1ccc(Cl)cc1)C(=O)O -3.51%
CCCC(=O)Nc1nnc(CCc2ccccc2)s1 -2.28%
COc1ccc(NC2CCCN(C(=O)CCc3cccc(F)c3)C2)cc1 (stereo not given) -4.72%
CCOC(=O)Cn1c(=NC(=O)CSC(C)=O)sc2ccccc21 -23.8%
CCN(C(=O)CN1C(=O)COc2ccc(S(=O)(=O)N3CCOCC3)cc21)c1ccc(OC)cc1 -2.48%
O=C(NCCN1CCOCC1)c1c(Cl)cccc1Cl -6.48%
Cc1cc2nc(SCCOC(=O)Nc3ccc(Cl)cc3)nc(C)c2cc1C -6.17%
COCCCn1c(=O)c2sccc2n(Cc2cccc(C)c2)c1=O -8.56%
Cc1[nH]n(C)c(=O)c1C(=O)c1c(-c2c(Cl)cccc2Cl)noc1C -5.39%

Potency, active:
N#C/C(=N\Nc1ccc(Cl)c(Cl)c1)C(=O)C1CC1 6.01 µM
CC(C)Cc1nc2oc3c(Cl)ncnc3c2c2c1CCC2 23.9 µM
S=C(Nc1ccc(Oc2ccccc2)cc1)NC1CCCCCC1 12 µM
CCc1ccc(/C=C/C(=O)c2cc(Br)ccc(=O)c2O)cc1 9.53 µM
Fc1ccc2[nH]c3c(N4CCN(Cc5ccc6c(c5)OCO6)CC4)ncnc3c2c1 23.9 µM
CC(=O)c1cccc(NS(=O)(=O)c2cc(-c3cnc(C4CC4)o3)ccc2C)c1 21.3 µM
COc1cccc(N2CCN(c3ncnc4c3cnn4-c3ccc(C)cc3C)CC2)c1 10.7 µM
O=C(/C=C/c1ccc(Cl)cc1Cl)NCCSCc1ccccc1 21.3 µM
CCN(CC)S(=O)(=O)c1cccc(NC(=O)CCSc2ccc(Cl)cc2)c1 30.1 µM
COc1cc([N+](=O)[O-])cc(/C=C2/SC(=S)N(Cc3ccccc3)C2=O)c1O 10.7 µM
N#C/C(=C\c1ccc(O)c([N+](=O)[O-])c1)c1nc2ccccc2s1 6.75 µM
COc1cc(/C=C(\C#N)c2nc3ccccc3s2)cc([N+](=O)[O-])c1O 7.57 µM
Brc1ccc(CNc2ccc3ncccc3c2)cc1 23.9 µM
O=C(COc1ccc(Cl)cc1Cl)Nc1ccc(C(=O)Nc2ccccc2C(=O)O)cc1 23.9 µM
CCc1cc2c(NCc3ccccc3)nc(C)nc2s1 23.9 µM
Cc1sc(N/N=C/c2cccnc2)nc1-c1ccccc1 23.9 µM
CCOc1ccc2nc(NC(=O)c3ccc(OCC4CCCO4)cc3)sc2c1 (stereo not given) 30.1 µM
CC(Sc1nnc2c(n1)[nH]c1ccccc12)C(=O)N(C)C1CCCCC1 (stereo not given) 26.9 µM
C1=C(CCNc2ncnc3c2[nH]c2ccccc23)CCCC1 23.9 µM
N#C/C(=N/Nc1ccc(OC(F)(F)F)cc1)C(N)=S 6.01 µM
O=C1C(Nc2ccc(O)cc2)=C/C(=N/S(=O)(=O)c2cccs2)c2ccccc21 30.1 µM
O=C(COc1ccc(-c2ccccc2)cc1)Nc1cccnc1 37.9 µM
O=C(NCCc1ccc(Cl)cc1Cl)c1cc([N+](=O)[O-])c[nH]c1=O 16.9 µM
CCN(c1ccccc1)S(=O)(=O)c1ccc(NC(=O)c2nc(S(C)(=O)=O)ncc2Cl)cc1 26.9 µM
Cc1cc(=O)[nH]c(SCC(=O)Nc2ccc(Br)cc2)c1C#N 7.57 µM
COc1ccc(-c2nn(-c3ccccc3)cc2/C=N/NC(=O)c2ccc(Br)o2)cc1 9.53 µM
Cc1ccc(-n2[nH]c(C)c(/C=N/Nc3ccc([N+](=O)[O-])cc3[N+](=O)[O-])c2=O)cc1 6.75 µM
COc1ccc(CCNc2ncnc3sc(C)cc23)cc1OC 19 µM
CCS(=O)(=O)c1ncc(Cl)c(C(=O)Nc2ccc(S(=O)(=O)N(C)c3ccccc3)cc2)n1 19 µM
O=C(O)c1nn(CC(=O)N2CCN(c3ncc(C(F)(F)F)cc3Cl)CC2)c(=O)c2ccccc12 21.3 µM
CC(NC(=O)/C(C#N)=C/c1ccc([N+](=O)[O-])o1)c1ccccc1 (stereo not given) 30.1 µM
